This is an account of results in PubChem BioAssay AID430 (Sanford-Burnham Center for Chemical Genomics, 2006).

Hit rate of the full screen: of about 63,000 compounds, about 1,100 (1.7%) were called active. Shown is part of a subset that was picked to be rich in actives. Potency and affinity values are given separately. Values without a mark were called inactive. Rule as the data show it: active = cytotoxicity above about 50%; inactive = the rest.

The nature of this experiment: cytotoxicity in HPDE-C7 cells, cell-based, fluorescence, HTS (AID 430).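 Also: cells exposed to compound for 48 hours before viability readout; 0% = vehicle and 100% = reference cytotoxic drug.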 To be noted: HPDE-C7 pancreatic duct cells viability, at 10 µM, active compounds read high.
On to `CC(C)OC(=O)c1c(NC(=O)c2cccs2)sc2c1CCCC2`, for which the cytotoxicity was 9.8%.

With `CCOc1ccc(S(=O)(=O)Nc2cccc(Cl)c2)cc1`, the cytotoxicity is 57.6% (active).

Consider `O=C(Nc1ccccc1)OCCOc1ccccc1`, for which the cytotoxicity is -17.6%.

Turning to `CCn1ncc(C2=NOC(C(=O)NCCc3ccccc3)C2)c1C` (stereo not drawn), the cytotoxicity was -13.2%.

With `COc1ccc(CNC(=O)C2CCNCC2)cc1`, the cytotoxicity is -3.8%.

With `O=C(NC1CCN(C(=O)Nc2ccccc2)CC1)C1CCCCC1`, the cytotoxicity was -8.9%.

On to `CCOc1ccc(-c2noc(=O)[nH]2)cc1`, for which the cytotoxicity is 0.9%.

Turning to `COc1ccc(CNC(=O)c2cc(-c3ccccc3OC)on2)cc1`, the cytotoxicity is -1.1%.

In the case of `Cc1ccc(-c2csc3ncnc(-n4nc(C)cc4N)c23)cc1`, the cytotoxicity is 0.5%.

On to `CCCCCCC1CC(CSc2ncn[nH]2)OC1=O` (stereo not drawn), for which the cytotoxicity is 6.8%.

Consider `COc1ccc(C2c3c(oc4c(C)cc(C)cc4c3=O)C(=O)N2Cc2cccnc2)cc1OC` (stereo not drawn), for which the cytotoxicity is 43.3%.

`Cc1[nH]c(=O)[nH]c(=O)c1NS(=O)(=O)c1ccc2c(c1)CCCC2`: the cytotoxicity is 10.1%.

As to `OCCN(CCO)c1ncnc2c1sc1nc(N3CCOCC3)c3c(c12)CCCC3`, the cytotoxicity is -3.9%.

Turning to `Cc1ccc2c(c1)c1ncnc(N3CCN(c4ccccc4)CC3)c1n2C`, the cytotoxicity was -1.6%.

Take `COc1ccc(O)c(-c2cc(-c3cccs3)[nH]n2)c1`: the cytotoxicity is 26.9%.

As for `Cc1cc(SCNC(=O)c2ccccc2)ncn1`, the cytotoxicity was -13%.

Consider `CCOc1ccc(NC(=O)c2oc3ccccc3c2NC(=O)C(C)C)cc1`, for which the cytotoxicity is 11.9%.

As for `CCc1nc2ccc(C(=O)NCc3ccco3)cc2nc1CC`, the cytotoxicity was 1.5%.

On to `CCOC(=O)c1c(NC(=O)c2cccs2)sc(C)c1CC`, for which the cytotoxicity was -2.4%.

Take `COc1ccc(C2CC(C(F)(F)F)n3nc(C(=O)Nc4ccc5c(c4)OCO5)cc3N2)cc1` (stereo not drawn): the cytotoxicity was -7%.

With `Cc1cc(C)nc(N2CCC(C(=O)N3CCN(c4cc(Cl)ccc4C)CC3)CC2)n1`, the cytotoxicity was 59.5% (active).

For `CCOC(=O)C1=C(N2CCCCC2)c2cc3c(n2C1=O)CCCC3`, the cytotoxicity is 10.1%.

For `CCCn1c(SCC(=O)Nc2ccc3c(c2)OCO3)nc2c1c(=O)n(C)c(=O)n2C`, the cytotoxicity was -4.6%.

For the compound `Cc1cc(NC(=O)COC(=O)c2ccc(S(=O)(=O)N3CCCc4ccccc43)cc2)no1`, the cytotoxicity is 58.6% (active).

As to `CC(=O)Nc1cccc(-c2nc3ccc(NC(C)=O)cc3[nH]2)c1`, the cytotoxicity is 9.5%.

Turning to `C=CCOc1nc2c(c(=O)n(Cc3ccc(Cl)cc3)c(=O)n2C)n1C`, the cytotoxicity is 6.6%.

Take `COc1ccc(Nc2nc(N3CCCC3)c3ccccc3n2)cc1`: the cytotoxicity was 27.2%.

As for `Cc1ccc(Cl)cc1N1CCN(C(=O)C2CCN(c3nnc(-n4cccc4)s3)CC2)CC1`, the cytotoxicity is 43.7%.
